Vaccinia mCherry = qHTS for Stage-Specific Inhibitors of Vaccinia Orthopoxvirus: mCherry Reporter Primary qHTS; Vaccinia virus mCherry reporter infection, fluorescence; Potency, µM (top dose mostly 36.5 µM), actives largely listed as inhibitors; hit rate 0.63% among 310,000; calls by dose curve; tested in A549 cells; further: nearly all actives have a fitted effect of over 35% in size
Sm TGR inh = qHTS Assay for the Inhibitors of Schistosoma Mansoni Peroxiredoxins; Schistosoma mansoni thioredoxin glutathione reductase (TGR), Q962Y6; purified TGR, DTNB reduction, TNB absorbance 405 nm; Potency, µM (top dose mostly 114 µM), actives largely listed as inhibitors; hit rate 3% among 360,000; active means well fitted inhibition curve with a large enough effect; inconclusive means small, poorly fitted or top-dose-only effect; inactive means no such curve, though single readings can be large or run the other way; further: nearly all actives have a fitted effect of over 60% in size
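First, TGR (20 nM dispensed) and NADPH were mixed with compound. Second, a 15 min room-temperature incubation followed. Third, further NADPH and then DTNB were added to start the reaction. Finally, TNB absorbance was monitored kinetically.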
LASV entry inh = qHTS for Inhibitors of binding or entry into cells for Lassa Virus; Lassa virus pseudotype entry inhibition, cell reporter; Potency, µM (doses to about 37.9 µM), most hits filed as inhibitors; hit rate 1.2% among 300,000; AID 540256, 2011; calls by dose curve; tested in HEK293 cells; further: nearly all actives have a fitted effect of over 50% in size
Marburg entry inh = qHTS for inhibitors of binding or entry into cells for Marburg Virus; Marburg virus pseudotyped entry inhibition, cell reporter; Potency, µM (doses to about 37.8 µM), actives largely listed as inhibitors; hit rate 1.8% among 300,000; calls by dose curve; tested in HEK293 cells
VACV Venus inh = qHTS for Stage-Specific Inhibitors of Vaccinia Orthopoxvirus: Venus Reporter Primary qHTS; hit rate 0.46% among 330,000; AID 720580, 2013; Potency, µM (series often up to 36.5 µM), usual class: inhibitors; Vaccinia virus Venus reporter expression, fluorescence; calls by dose curve; tested in A549 cells; further: nearly all actives have a fitted effect of over 30% in size
FMDV inh = High Throughput Screening for Foot and Mouth Disease Virus Antivirals; FMDV antiviral cell-based qHTS; AID 1159524, 2015; Potency, µM (top dose mostly 57.9 µM), hits mostly inhibitors; hit rate 1.2% among 410,000; calls by dose curve; tested in HEK293T cells; further: read-out not given here; nearly all actives have a fitted effect of over 45% in size
Of the large screens only hits and unclear results are named; the others gave an inactive call. Shown are actives, neighbours in structure and some others; about 5.4% of the full set was active somewhere.

CCOc1ccc2nc(N3CCC(C(=O)N4CCN(c5ncccn5)CC4)CC3)sc2c1	VACV Venus inh inconclusive, FMDV inh inconclusive (no result: LASV entry inh, Marburg entry inh)
C/C(CC(=O)Nc1ccc(N(C)C)cc1)=N\NC(=O)c1cnccn1	Sm TGR inh 35µM, Marburg entry inh inconclusive
CN(C)Cc1nc2ccccc2c(=O)n1Cc1nc(-c2cccc([N+](=O)[O-])c2)cs1	LASV entry inh inconclusive
CCCCc1nc2c(c3c1C[C@H](C)OC3)CN(S(=O)(=O)CCCC)CC2	none (no result: Vaccinia mCherry, Sm TGR inh, LASV entry inh, VACV Venus inh, FMDV inh)
COc1ccc(CNC(=O)C2CCN(C(=O)c3ccc(-c4ccccc4)cc3)CC2)cc1	LASV entry inh 2.5µM, Marburg entry inh inconclusive, FMDV inh inconclusive
CSc1ccc(Cn2c(C)c(C(=O)NCc3ccco3)sc2=O)cc1	none (no result: Sm TGR inh, LASV entry inh, Marburg entry inh)
Cc1ccc(C(=O)Nc2cccc(-c3nc(CNC(=O)c4cccc(N(C)C)c4)c(C)o3)c2)s1	none (no result: Sm TGR inh, LASV entry inh, Marburg entry inh)
Cc1cc(C(=O)NCCN2CCN(c3cccc(Cl)c3)CC2)n(-c2ccccc2)n1	Vaccinia mCherry inconclusive, LASV entry inh 7.3µM, Marburg entry inh 7.3µM, FMDV inh inconclusive
O=S(=O)(Nc1ccc(C(O)(C(F)(F)F)C(F)(F)F)cc1)c1ccc(Cl)c2nonc12	FMDV inh 35.5µM (no result: Sm TGR inh, LASV entry inh, Marburg entry inh)
COc1cc(OC)c(C(=O)C=Cc2ccc(OC)c(OC)c2)c(OC)c1	Vaccinia mCherry 10µM, LASV entry inh inconclusive, Marburg entry inh inconclusive, VACV Venus inh inconclusive, FMDV inh inconclusive (no result: Sm TGR inh)
BrC(=C\c1ccccc1)/C=N/Nc1nc(N2CCOCC2)nc(N2CCOCC2)n1	Sm TGR inh inconclusive, Marburg entry inh 7.9µM
CC(=O)c1cccc(NC(=O)c2cc(-c3ccc4c(c3)OCCO4)on2)c1	none
COc1ccc(C(=O)Nc2nc3c(s2)Cc2cc(OC)ccc2-3)cc1	FMDV inh 10µM
CCOC(=O)c1sc(NC(=O)c2cc(-c3ccccc3C)nc3ccccc23)c(C#N)c1C	Vaccinia mCherry inconclusive, LASV entry inh 11.2µM, Marburg entry inh inconclusive, VACV Venus inh inconclusive, FMDV inh inconclusive
Nc1nonc1-c1nc2ccccc2n1CC(=O)Nc1ccccc1	Marburg entry inh inconclusive
C/C=C\C=C\C(=O)N1CC2(CC(c3cccc(NC(=O)CC)c3)=NO2)C[C@H]1C(N)=O (some centres not stated)	Sm TGR inh 2.5µM (no result: LASV entry inh, Marburg entry inh)
COc1cc(C(C)=O)ccc1OCC(=O)Nc1ccc(Cl)c(S(=O)(=O)N2CCOCC2)c1	FMDV inh 20µM (no result: Vaccinia mCherry, LASV entry inh, Marburg entry inh, VACV Venus inh)
CC(=O)Nc1c(O)cc(Br)c2nonc12	none (no result: Sm TGR inh, LASV entry inh, Marburg entry inh, FMDV inh)
COc1cc(Nc2ccc(C)cc2)c([N+](=O)[O-])nc1[N+](=O)[O-]	Sm TGR inh 25µM, LASV entry inh inconclusive, Marburg entry inh inconclusive, FMDV inh inconclusive
COc1ccc(/C=N/Nc2ncc(C(F)(F)F)cc2Cl)cc1OC	Marburg entry inh 12.6µM
COc1ccc(S(=O)(=O)Nc2ccc3c(c2)CCCN3S(=O)(=O)c2ccc(C)cc2)cc1F	LASV entry inh inconclusive (no result: Marburg entry inh)
COc1cc(CCC(=O)OCC(=O)Nc2sccc2C(N)=O)cc(OC)c1OC	FMDV inh 18µM
N#Cc1ccc(/C=C/C(=O)c2ccccc2)cc1	Sm TGR inh 8.9µM (no result: LASV entry inh, Marburg entry inh)
NC(=S)NN=C1c2cc(OCCN3CCOCC3)ccc2-c2ccc(OCCN3CCOCC3)cc21	Vaccinia mCherry inconclusive, LASV entry inh inconclusive, Marburg entry inh inconclusive, VACV Venus inh inconclusive, FMDV inh 18µM
C=CCn1c(SCC(=O)c2ccc(CNC(C)=O)o2)nc2ccccc2c1=O	Sm TGR inh inconclusive, VACV Venus inh 1.3µM (no result: Vaccinia mCherry)
COc1ccc(N2CCN(Cc3cccn3-c3nnc(N4CCN(C5CCCCC5)CC4)s3)CC2)cc1	LASV entry inh inconclusive (no result: Marburg entry inh)
CC(=O)NCC(=O)NCC1Cc2cc(C)cc(-c3ccccn3)c2O1 (configuration not stated)	none (no result: Sm TGR inh, LASV entry inh, Marburg entry inh)
Cc1nc([N+](=O)[O-])c(Sc2nc3ccccc3[nH]2)n1Cc1ccccc1	Vaccinia mCherry inconclusive, Sm TGR inh 20µM, LASV entry inh inconclusive, FMDV inh inconclusive
O=C(Nc1cccc(Cl)c1)c1ccc2c(c1)CCN2S(=O)(=O)c1ccccc1	LASV entry inh inconclusive, Marburg entry inh inconclusive
C[C@@H]1C[C@H]2CC(=O)N3[C@H](CC(=O)N2[C@H]1c1ccccc1)C[C@@H](C)[C@@H]3c1ccccc1	none (no result: Vaccinia mCherry, Sm TGR inh, LASV entry inh, VACV Venus inh, FMDV inh)
O=C(NCc1ccccn1)c1coc(=O)c(Br)c1	FMDV inh 20µM (no result: Vaccinia mCherry)
CN(C)S(=O)(=O)c1cccc(C(=O)OCC(=O)Nc2sccc2C(N)=O)c1	Marburg entry inh inconclusive, FMDV inh 14µM
O=C(CSc1ncc2c(n1)-c1ccccc1N(Cc1ccc(F)cc1)S2(=O)=O)c1ccc(Cl)cc1	none (no result: Marburg entry inh)
O=C(NCCc1c[nH]c2ccccc12)C(=O)c1c[nH]c2ccccc12	none (no result: Vaccinia mCherry, LASV entry inh, Marburg entry inh, VACV Venus inh)
CCC(=O)Nc1ccc(-c2nnc(SCC(=O)NC[C@H]3CCCO3)n2C)cc1	none (no result: Vaccinia mCherry, Sm TGR inh, LASV entry inh, VACV Venus inh, FMDV inh)
CCCCN(C(=O)c1ccc(N2CCCC2=O)cc1)c1c(N)n(Cc2ccccc2)c(=O)[nH]c1=O	none
Cc1[nH]n(-c2ncc(-c3ccccc3)s2)c(=O)c1C(c1ccc(Br)cc1)C(C#N)C#N (configuration not stated)	Sm TGR inh inconclusive, FMDV inh 28µM
Cn1nc(C(=O)NCCc2ccc(Cl)cc2)c2c1-c1ccccc1SC2	none
NC[C@H]1O[C@@H](n2ccc(N)nc2=O)[C@H](O)[C@@H]1O	none (no result: Sm TGR inh, LASV entry inh, Marburg entry inh)
CN(C)c1ccc(C(CNC(=O)c2ccccc2Cl)N2CCCC2)cc1 (configuration not stated)	none (no result: Marburg entry inh)
Oc1ccc(Br)cc1/C=N/Nc1nc(N2CCCCC2)nc(N2CCOCC2)n1	Marburg entry inh 2.5µM
Cc1cnc(SCc2ccccn2)nc1C1CCCN(C(=O)c2noc3c2CCCC3)C1 (configuration not stated)	VACV Venus inh inconclusive, FMDV inh 20µM (no result: Sm TGR inh, LASV entry inh, Marburg entry inh)
c1ccc2c(c1)ccc1[nH]c3c(c12)CCCC3	Vaccinia mCherry inconclusive, LASV entry inh 0.63µM, Marburg entry inh 0.5µM (no result: Sm TGR inh)
Cc1nn(Cc2ccccc2)c(Cl)c1/C=N/NC(=O)c1cccnc1	none
CCc1ccc(-n2nc(C)c3c(C(=O)Nc4ccc(Cl)cc4)cc(C)nc32)cc1	LASV entry inh inconclusive, FMDV inh inconclusive (no result: Marburg entry inh)
O=C(COC(=O)Cc1c[nH]c2ccccc12)Nc1ccc(Cl)cc1	none (no result: Sm TGR inh, LASV entry inh, Marburg entry inh)
COc1ccc(COC(=O)N/N=C(\C)CC(=O)Nc2c(C)cc(C)cc2C)cc1	LASV entry inh 7.3µM
CCc1nn(CC(=O)N2CCN(c3cccc(C)c3C)CC2)c(=O)c2cc3sccc3n12	none (no result: LASV entry inh)
O=C(CN(Cc1ccco1)C(=O)CNS(=O)(=O)c1ccc(F)cc1)NCc1ccco1	none
Cc1cc(O)cc(=O)n1Cc1ccco1	none

Screening results as filed in PubChem BioAssay.
